The panel holds about 79,000 compounds, 15% with a hit somewhere; the sample as a whole holds those more often. Calls of active or inactive are those of the source. Cut-off read from the data, not from the text of the source: active = growth inhibition above about 70%; inactive = the rest. Where a SMILES comes first, the peptide text is derived from it. The star is where a group is joined. Cbz = O=C(OCc1ccccc1)*

This assay in a line: NCI Yeast Anticancer Drug Screen. Data for the rad50 strain (AID 155).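 Note: 0% = growth of vehicle-only cultures of the same strain.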 As to conditions: S. cerevisiae rad50 strain growth inhibition; at 50.0 µM; stronger effect = higher value. The method in brief:
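Relative growth inhibition (compound vs vehicle) was measured in yeast with a defined repair-gene alteration.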
Consider `COC1OC(C)CC(O)C1O` (stereo not given), for which the growth inhibition is 5.3% (inactive). Regarding `COc1ccc(CC(=O)c2c(OC)c3c(c4c2OC(C)(C)CC4)OC(C)(C)CC3)cc1OC`, the growth inhibition is 21.1% (inactive).

For the molecule `COc1ccc(N=C2C(=Nc3ccc(OC)cc3)N(S(=O)(=O)c3ccccc3)C(=S)N2c2ccc(OC)cc2)cc1`, the growth inhibition is -11.8% (inactive). On to `CCc1ccccc1NC(=O)Sc1cccc(C)c1`, for which the growth inhibition was -3% (inactive).

Regarding `CC(C)(CO)N=Cc1ccc(Cl)c(Cl)c1`, the growth inhibition is 2.35% (inactive). Consider `Cc1cc(Cl)ccc1OCCCC(=O)NC(Cc1c[nH]c2ccccc12)C(=O)O` (stereo not given), for which the growth inhibition was 3.35% (inactive).

For `O=C(Nc1nnc(C(F)(F)F)s1)c1c(F)cccc1F`, the growth inhibition was 7.75% (inactive). Then `CCCCCCC(C)Cl` (stereo not given), with 18.9% (inactive); and `CC(C)=CCC(C)c1ccccn1` (stereo not given), with -2.45% (inactive); and `CC(NC(=O)C(Cc1ccc(O)cc1)NC(=O)C(C)NC(=O)OCc1ccccc1)C(=O)O` (stereo not drawn) (Cbz-Ala-Tyr-Ala-OH; configuration not given here), with 12.2% (inactive). Then `N=C(N)c1ccncc1`, with -0.6% (inactive); and `CC12CC3CC(C)(C1)CC(N=[N+]=[N-])(C3)C2`, with -27.4% (inactive). The result for `CC(C)(C)c1cc(Br)c(O)c(CN(Cc2cc(C(C)(C)C)cc(Br)c2O)C2CCCCC2)c1` reads 16.1% (inactive). As to `CCOC(=O)/C(=N/Nc1ccc(C)cc1)N1C(=S)C=C(C)NN(C)C1=S`, the growth inhibition is -34.3% (inactive). The result for `OC1CCC(c2ccccc2)CC1` (stereo not given) reads 29.1% (inactive). The result for `O=C(N/N=C/C=C/c1ccccc1)c1ccccc1O` reads -1.8% (inactive); that for `O=C(CN1CCCCC1)c1ccc(CCc2ccc(C(=O)CN3CCCCC3)cc2)cc1`, 35% (inactive); that for `CCCc1n[nH]c(=S)n1N1C(=S)NC(C)(C)C=C1C`, -1.8% (inactive). In the case of `CCCc1cc(=O)oc2c3c(c4c(c12)OC(C)(C)C=C4)O[C@H](C)[C@@H](C)C3O` (stereo not given in full), the growth inhibition is -6.25% (inactive). Regarding `O=C(O)COc1ccc(C(=O)O)cc1`, the growth inhibition was 5.6% (inactive). The result for `C(=Nc1ccc(SSc2ccc(N=Cc3ccc4c(c3)OCO4)cc2)cc1)c1ccc2c(c1)OCO2` reads 18.8% (inactive). For the molecule `COc1ccc2c(c1OC)C1(CCN(C)C)CC(O)CCC1C=C2` (stereo not given), the growth inhibition was 20.4% (inactive). The result for `N#CC(C#N)=CN1CCCCC1` reads -16.2% (inactive). Take `O=Cc1ccc2ccccc2c1`: the growth inhibition was 33.5% (inactive). Then `CC1(C)C(=O)N=C(N)N1C(=O)OCc1ccccc1`, with -11.9% (inactive); and `O=C(O)c1cc(=O)[nH]c(SCc2ccccc2)n1`, with -9.7% (inactive); and `O=C(O)C1CCC2CCCC21` (stereo not given), with -25.2% (inactive). The result for `O=C(NC(Nc1ccc(F)cc1)(C(F)(F)F)C(F)(F)F)C(C(F)(F)F)C(F)(F)F` reads 87.4% (active); that for `COC(=O)c1sc(=O)n(-c2ccccc2)c1SCc1ccccc1`, 25.4% (inactive). Turning to `COc1cc(/C=C(\OC(C)=O)c2ccc3c(c2)OCO3)cc(OC)c1OC`, the growth inhibition was -5% (inactive). Then `O=C(O)COc1c(F)cc(F)cc1Cl`, with 18.1% (inactive). For `COc1cc(C(=O)c2cocc2C(=O)c2ccc3c(c2)OCO3)cc(OC)c1OC`, the growth inhibition is -17.2% (inactive). Then `COc1cc(/C=C/C(=O)NCCCCN)ccc1O`, with 19.6% (inactive); and `CCC1(C(Cl)(Cl)Cl)C=CC(=O)C=C1`, with 13% (inactive); and `CCC(C(=O)OC)C1CCCCC1` (stereo not given), with 24.8% (inactive).

In the case of `O=c1[nH]nc(SCc2ccccc2)c(=O)[nH]1`, the growth inhibition is -18.1% (inactive).

In the case of `Nc1on(C(=O)c2ccccc2)c(=O)c1Cc1ccccc1`, the growth inhibition was -19.2% (inactive). The result for `O=c1c2ccccc2nc(-c2ccccc2Cl)n1/N=C/c1ccc(Cl)cc1Cl` reads -1.1% (inactive).

In the case of `CCC(CCC#N)(CCC#N)C(=O)c1ccc(C)s1`, the growth inhibition was 1.5% (inactive). Then `O=C(N/N=C/c1ccc(Cl)cc1Cl)c1ccccc1SSc1ccccc1C(=O)N/N=C/c1ccc(Cl)cc1Cl`, with -19.1% (inactive).

The record behind these values is PubChem BioAssay (NCI).
